# FLuc counter: qHTS profiling assay for firefly luciferase inhibitor/activator using purifed enzyme and Km concentrations of substrates (counterscreen for miR-21 project) | Luciferin 4-monooxygenase (Photinus pyralis), P08659 | purified FLuc, Km substrates, luminescence inhibition | Potency, µM (highest dose often 57.5 µM), for inactives: top-dose activity change, negative = inhibition, hits mostly inhibitors | 360,000 tested, 6.9% active;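 note: plate controls were vehicle for no effect and reference inhibitor for full effect; nearly all actives have a fitted effect of over 55% in size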
# Target sequence (P08659 whole entry, looked up): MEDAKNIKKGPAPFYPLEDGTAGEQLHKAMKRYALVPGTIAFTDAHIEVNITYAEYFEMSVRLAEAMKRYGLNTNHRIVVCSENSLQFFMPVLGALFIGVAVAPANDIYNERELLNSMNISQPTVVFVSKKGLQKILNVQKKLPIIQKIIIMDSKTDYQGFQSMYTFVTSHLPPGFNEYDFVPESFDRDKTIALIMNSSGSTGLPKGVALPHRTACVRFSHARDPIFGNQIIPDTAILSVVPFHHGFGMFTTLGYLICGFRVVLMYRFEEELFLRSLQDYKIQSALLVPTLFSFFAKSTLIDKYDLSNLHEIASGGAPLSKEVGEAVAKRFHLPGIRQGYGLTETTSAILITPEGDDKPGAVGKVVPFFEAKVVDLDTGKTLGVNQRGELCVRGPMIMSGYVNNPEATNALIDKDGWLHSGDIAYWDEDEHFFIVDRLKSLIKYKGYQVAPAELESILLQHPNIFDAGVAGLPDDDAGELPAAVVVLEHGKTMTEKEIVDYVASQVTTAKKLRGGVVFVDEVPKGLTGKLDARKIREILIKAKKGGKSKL
#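 Biochemical qHTS of compounds, final roughly 60 µM downward over six points, against 10 nM purified firefly luciferase using Km concentrations of substrates (10 uM D-luciferin, 10 uM ATP) in Tris acetate pH 7.5 buffer; luminescence output.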
# SMN2 splice up: qHTS Assay for Enhancers of SMN2 Splice Variant Expression; HEK293 SMN2-luciferase splicing reporter, luminescence, 30-36 h; Potency, µM (titrated, usually from 46.1 µM), without a hit: at the top dose activity change, positive = activation, usual class: activators; 210,000 tested, 2.8% active; note: % of control where 0% means no effect; nearly all actives have a fitted effect of over 55% in size
#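 HEK293 cells carry an SMN2 […]–luciferase reporter in which exon 7 inclusion puts luciferase in frame. Cells were plated 10-12 h before compound addition, then incubated 30-36 h at 37C. ONE-Glo luminescence was read; sodium butyrate at 4.5 mM final served as control.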
# NPC1 promoter act: qHTS Assay for NPC1 Promoter Activators. Huh7 NPC1 promoter luciferase reporter, 24 h. Potency, µM (top dose mostly 9.22 µM), for the others: top-dose activation, actives largely listed as activators. 320,000 tested, 2.4% active. AID 485313, 2010; note: % of control where 0% means no effect; nearly all actives have a fitted effect of over 60% in size
#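 Luciferase expression driven by the NPC1 promoter was measured in stably transfected Huh7 cells after a 24 h compound incubation, using a luciferase reagent and a luminescence read.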
# Rab9 promoter act: qHTS Assay for Rab9 Promoter Activators. Huh7 Rab9 promoter-luciferase reporter, luminescence, 24 h. 320,000 tested, 2.8% active. AID 485297, 2010. Potency, µM (titrated, usually from 9.22 µM), for inactives: at the highest dose activation, negative = inhibition, usual class: activators; note: % of control where 0% means no effect; nearly all actives have a fitted effect of over 60% in size
#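 Stable Rab9-luc Huh7, 1500 cells/well, 2 h settle; cmpd in DMSO, 24 h, 37 °C/5% CO2; luciferase reagent 10 min RT; luminescence.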
# ELG1 genotoxic: qHTS screen for small molecules that induce genotoxicity in human embryonic kidney (HEK293T) cells expressing luciferase-tagged ELG1; HEK293T ELG1-luciferase reporter, luminescence, 16 h; Potency, µM (titrated, usually from 46 µM), for inactives: at the top dose activity change, positive = activation, hits mostly activators; 330,000 tested, 1.3% active; AID 504466, 2011; note: % of control where 0% means no effect; nearly all actives have a fitted effect of over 60% in size
#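 ELG1-luciferase HEK293T cells, 2,000/well; compound pinned in; 16 hr, 37 °C, 5% CO2; ONE-Glo, 30 min RT; luminescence on CCD imager.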
# Starred values were filed as active, the others as inactive; ? = inconclusive; nt = no result given; [ ] = remark or other dose. Compounds with a hit are over-represented: about 7.4% of the library has one in this group of screens. Calls come from the whole dose curve; as a rule, active = well fitted curve in the direction sought with a large enough effect; inconclusive = small, poorly fitted or top-dose-only effect, or another doubt; inactive = no such curve, though single readings can be large; an effect the other way counts as inactive or inconclusive. Potency is the fitted concentration of half-maximal effect.
SMILES,FLuc counter,SMN2 splice up,NPC1 promoter act,Rab9 promoter act,ELG1 genotoxic
CC(C)(C)c1csc(N/N=C/c2cccnc2)n1,12µM*,?,?,3.2µM*,?
COc1ccc(C2=NN3C(=O)c4c(ccc(OC)c4OC)C3C2)cc1 (stereo unspecified),17µM*,-17%,1%,-1%,-1%
Cc1oc(-c2ccccc2Cl)nc1CS(=O)CC(=O)N1CCN(c2cccc(C(F)(F)F)c2)CC1 (stereo unspecified),-2%,nt,nt,nt,nt
C[C@@H]1Oc2ccccc2C=C1/C=C/C(=O)O,nt,18%,nt,nt,nt
CCN1C(=O)c2ccccc2S(=O)c2ccc(C(=O)N3CCN(c4cc(Cl)ccc4C)CC3)cc21 (stereo unspecified),-1%,-37%,nt,nt,nt
CCCCC(=O)Nc1nnc(SCC(=O)Nc2ccc(OC)cc2)s1,1%,nt,-7%,0%,?
Cc1ccccc1CN1CCC(n2nccc2NC(=O)c2ccc3c(c2)OCO3)CC1,19µM*,nt,?,21%,?
Cc1nnc(NC(=O)c2cccc(NC(=O)C(C)C)c2)s1,-16%,6%,4%,5%,4%
COc1ccccc1Cn1ccn(Cc2c(F)cccc2Cl)c(=O)c1=O,-7%,nt,nt,nt,nt
CCCn1c(-c2ccc(F)cc2)nc2c(NCCN3CCCCC3)nc(C)nc21,nt,-5%,nt,nt,nt
COc1ccc(C(=O)N=c2sc3ccccc3n2C)cc1,1.7µM*,2.5µM*,3.2µM*,2.5µM*,?
O=CNc1ncn[nH]1,nt,-5%[9.22 µM],nt,nt,nt
CC1=C(C(=O)Nc2ccc(CC(=O)NCc3ccc(OC(C)C)cc3)cc2)SCCO1,2.7µM*,nt,?,12%,9.2µM*
CCOc1ccc(C(=O)Nc2cc(-c3nc4ccccc4[nH]3)ccc2C)cc1[N+](=O)[O-],8.5µM*,-20%,-1%,-2%,-7%
Cc1ccccc1-n1c(C)cc(/C=N/NC(=O)c2ccncc2)c1C,3.8µM*,4%,21%,15%,8%
O=C1CCC(/C=C/c2ccccc2)=NN1,-13%,11%,-15%,9%,16%
N#C/C(=C(/O)COc1ccc(Cl)cc1)c1nc2ccccc2s1,24µM*,-15%,4%,-2%,-10%
Cn1c(=O)[nH]c2nnc(-c3ccc(Cl)c(Cl)c3)nc2c1=O,3.4µM*,nt,0.71µM*,?,?
COc1ccc(C(=O)N2CCC3(CCCN(Cc4ccccc4OC)C3)CC2)cc1,nt,-22%,nt,nt,nt
O=C(Nc1cccc(-c2nc3cc(Cl)ccc3o2)c1)c1ccc(F)cc1,-1%,nt,nt,nt,nt
O=C(Nc1ccc2c(c1)OCCO2)c1ccc2ccccc2n1,2.1µM*,11µM*,0%,4.5µM*,?
CC(/C=N/NC(=O)Cc1cccn1C)=C\c1ccccc1,11µM*,13%,17%,28%,15%
c1ccc(-n2nc3c(ccc4cnnc43)[nH]2)cc1,7.6µM*,?,2.5µM*,1.8µM*,?
CCc1nnc(NC(=O)c2sc3nc4cc(C)ccc4cc3c2N)s1,9.5µM*,-9%,13%,17%,-2%
Cc1cc(OCc2nc(-c3cccs3)no2)cc(C)c1Cl,?,-6%,10%,7%,9%
SMILES,FLuc counter,SMN2 splice up,NPC1 promoter act,Rab9 promoter act,ELG1 genotoxic
C/C(=N\NC(=O)c1nnn(-c2nonc2N)c1C(C)C)c1cc(C)sc1C,17µM*,nt,-1%,-5%,-2%
Cc1cc(NC(NC(=O)c2ccco2)(C(F)(F)F)C(F)(F)F)no1,-2%,13%,15%,13%,1%
CCCOc1ccc(-c2nonc2NC(=O)c2cc(OC)c(OC)c(OC)c2)cc1OCCC,-1%,-1%,nt,nt,nt
N/C(Cc1ccc(Cl)cc1Cl)=N\OC(=O)c1cccs1,-20%,-11%,4%,12%,0%
COc1ccc(/C=C/C(=O)NC(=S)Nc2ccccn2)cc1,?,nt,1.3µM*,0.89µM*,?
COc1ccccc1NC(=O)CSc1nnc(CNC(=O)c2ccco2)n1C,-1%,nt,1%,-1%,1%
Cc1ccccc1OCc1nc(-c2ccc(NC(=O)c3cccs3)cc2)no1,12µM*,?,?,?,?

# Compound activity as filed in PubChem BioAssay.
